Screens deposited in PubChem BioAssay by National Center for Advancing Translational Sciences (NCATS).
Compounds with a hit are over-represented: about 1.7% of the library has one in this group of screens.
GRP78 ERSR act: ER stress response induction in glioma. Potency, µM, for inactives: at the highest dose activation, hits mostly activators. U87-MG GRP78 promoter luciferase reporter, 16 h. AID 602332. hit rate 0.02% among 420,000; further: series mostly up to about 76 µM; % of control where 0% means no effect; nearly all actives have a fitted effect of over 35% in size
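ERSR induction read as luciferase luminescence (Bright-Glo, 10 min at room temperature) in stably transfected human U87-MG glioma cells exposed to compounds for 16 h, using GRP78 as sensor.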
mIDH1 inhibitor: human IDH1 R132H inhibition. O75874. IDH1-R132H enzyme, NADPH consumption, diaphorase/resazurin fluorescence. Potency, µM (top dose mostly 76.6 µM), inactives show top-dose activity change, negative = inhibition, actives largely listed as inhibitors. hit rate 0.093% among 390,000. AID 602179; further: on the % scale 0 is the no-effect control and ±100 the full control effect; nearly all actives have a fitted effect of over 65% in size
Target sequence (O75874 whole entry R132H, stated change not applied): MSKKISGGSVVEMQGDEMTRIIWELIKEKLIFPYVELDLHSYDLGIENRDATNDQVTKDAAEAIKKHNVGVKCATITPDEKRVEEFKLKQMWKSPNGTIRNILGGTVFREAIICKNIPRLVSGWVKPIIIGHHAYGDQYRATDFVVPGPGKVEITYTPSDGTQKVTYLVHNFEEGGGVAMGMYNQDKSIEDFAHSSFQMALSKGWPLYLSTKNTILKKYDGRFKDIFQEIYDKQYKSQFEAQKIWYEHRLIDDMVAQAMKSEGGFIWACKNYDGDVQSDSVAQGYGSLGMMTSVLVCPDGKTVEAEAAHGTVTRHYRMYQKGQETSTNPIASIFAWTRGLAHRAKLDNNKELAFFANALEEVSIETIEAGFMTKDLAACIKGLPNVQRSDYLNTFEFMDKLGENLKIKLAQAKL
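IDH1-R132H (0.5 ug/mL dispensed) in pH 7.5 Tris buffer was preincubated 30 min with compound, then given a substrate mix of 0.016 mM NADPH and 2 mM alpha-KG for 80 min at room temperature; remaining NADPH was read by diaphorase/resazurin fluorescence.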
TrxR1 substrate: substrates of rat thioredoxin reductase 1 | hit rate 0.01% among 390,000 | purified TrxR1 substrate turnover, NADPH consumption readout | O89049 | Potency, µM (series often up to 114 µM), for inactives: at the highest dose activity change, negative = substrate turnover; further: on the % scale 0 is the no-effect control and ±100 the full control effect; nearly all actives have a fitted effect of over 50% in size
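Rat TrxR1, dispensed at 90 nM, was prereduced with 400 uM NADPH (final) for 5 min at ~22 deg C, then incubated with compound 15 min before 400 uM selenite. A first-read NADPH fluorescence drop versus no-compound background flagged substrates.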
rTrxR1 inhibitor: blocks rat thioredoxin reductase 1 | O89049 | recombinant rTrxR1, NADPH fluorescence consumption, selenite substrate | Potency, µM (titrated, usually from 114 µM), for inactives: at the highest dose activity change, negative = inhibition, most hits filed as inhibitors | hit rate 1% among 390,000 | AID 588453; further: on the % scale 0 is the no-effect control and ±100 the full control effect; nearly all actives have a fitted effect of over 65% in size
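Rat TrxR1 (90 nM in the dispensed reagent) was pre-reduced with 400 uM NADPH for 5 min at room temperature, then incubated with compound for 15 min. After 400 uM selenite was added, NADPH fluorescence (Ex 340/Em 450 nm) was followed for 8 min.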
Apoferritin bind: candidate novel general anesthetic via apoferritin binding | P02791 | apoferritin/1-aminoanthracene competitive binding, fluorescence | Potency, µM (highest dose often 77.5 µM), for the others: at the highest dose activity change, negative = displacement, hits mostly inhibitors | hit rate 0.074% among 350,000 | AID 485281; further: on the % scale 0 is the no-effect control and ±100 the full control effect; nearly all actives have a fitted effect of over 20% in size
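Read-out: endpoint 1-AMA fluorescence, excitation 380 nm and emission 535 nm, after compounds sit 10 min at room temperature with 10 uM horse-spleen apoferritin in 50% saturated 1-AMA/PBS. Values come from four-parameter Hill fits.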
ALOX12 inh: blocks human arachidonate 12S-lipoxygenase; purified 12hLO, xylenol orange hydroperoxide absorbance; Potency, µM (series often up to 108 µM), for the others: at the top dose activity change, negative = inhibition, actives largely listed as inhibitors; hit rate 1.1% among 580,000; AID 1671190; further: on the % scale 0 is the no-effect control and ±100 the full control effect
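Purified human 12hLO at 150 nM in 25 mM Hepes, 0.01% Triton X-100, pH 7.0, preincubated 15 min at room temperature with compound. Reaction started with 40 uM arachidonic acid, 30 min at room temperature. Hydroperoxide measured by Fe-xylenol orange, 573/405 nm absorbance ratio.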
Starred values were filed as active, the others as inactive; ? = inconclusive; · = no result shown; [ ] = another dose, or the depositor's remark. The call rests on the fitted dose curve; in most records, active means well fitted curve in the direction sought with a large enough effect; inconclusive means small, poorly fitted or top-dose-only effect, or another doubt; inactive means no such curve, though single readings can be large; an effect the other way counts as inactive or inconclusive. Potency means the concentration at half of the fitted maximal effect.

SMILES	GRP78 ERSR act	mIDH1 inhibitor	TrxR1 substrate	rTrxR1 inhibitor	Apoferritin bind	ALOX12 inh
CCCCCCCCNS(=O)(=O)CCNC1CC1	-4%	-1%	-5%	45µM*	·	3%
CC(=O)NC12CC3CC(C1)CC(C(=O)NCc1ccncc1)(C3)C2	·	·	·	·	·	-5%
CNc1ccc(Br)cc(C(=O)/C=C/c2cccc(Cl)c2Cl)c1=O	11%	7%	5%	11µM*	-10%	6.3µM*
CCc1c(C)sc(NC(=O)C2CC2)c1C#N	·	·	·	·	·	28µM*
CC(=O)Nc1sc2c(c1C(=O)N1CCOCC1)CCCCC2	-1%	-6%	3%	12%	-7%	0%
Nc1ccccc1SC(CC(=O)c1ccccc1)c1ccc([N+](=O)[O-])cc1 (centres undefined)	-8%	11%	·	·	·	?
CC(=O)c1cccc(NC(=O)CSc2ccc(-c3ccco3)nn2)c1	0%	10%	-4%	11µM*	?	?
COCCS(=O)(=O)c1ncc(CN(C)Cc2ccsc2)n1Cc1ccccc1	·	·	·	·	·	-23%
C=CCSc1ccccc1NC(=O)c1cc(C)cc(C)c1	·	·	·	·	·	35µM*
CC(C)NC(=S)N/N=C1\CCCCc2ccccc21	0%	-4%	-6%	9%	-9%	40µM*
CCC1(N2CCN(S(=O)(=O)c3ccc(F)c(C)c3)CC2)CCN(C(=O)C(C)C)C1 (centres undefined)	·	·	·	·	·	1%
CCc1noc(-c2cn(C3CCN(C(=O)c4ccc(OC)cc4OC)CC3)nn2)n1	·	·	·	·	·	9%
COc1ccc(-n2nc(C3CCN(C(=O)c4ccccc4)CC3)[nH]c2=O)cc1	·	·	·	·	·	29%
O=C(c1ccc(S(=O)(=O)Cc2cc(F)ccc2F)c([N+](=O)[O-])c1)N1CCCC1	-4%	3%	-9%[57.1 µM]	10µM*	-9%	0%
O=C1C(C2=C(O)c3ccccc3C2=O)=Nc2ccccc21	2%	-11%	35µM*	14µM*	-18%	?
CCOc1ccc(S(=O)(=O)N2CCCC2c2cccc(F)c2)cc1 (centres undefined)	·	·	·	·	·	3%
CCOc1ccc(NC(=O)C2CCCCC(=O)N2)cc1 (centres undefined)	·	·	·	·	·	32%
Cc1nn2c(c1-c1cccnc1N1CCOCC1)N(CCc1ccccc1)CCC2	·	·	·	·	·	20µM*
COCCc1noc(-c2ccccc2OC2CN(C(=O)c3ccncc3)C2)n1	·	·	·	·	·	21%
CC(C)Cc1cc(C(=O)N2CCc3[nH]nc(-c4ccccc4F)c3C2)n(C)n1	·	·	·	·	·	62%
CN(C)CCCN(C(=O)CCSc1ccccc1)c1nc2cc3c(cc2s1)OCO3	-11%	8%	2%	?	-21%	-28%
CCOC(=O)c1c(C)[nH]c(C(=O)C(C)Sc2ccc(Cl)cc2)c1C (centres undefined)	-2%	1%	-1%	22%[57.1 µM]	?	12%
CC(C)c1ccc(-c2nc3cc(NC(=O)c4cccnc4)ccc3o2)cc1	·	·	·	·	·	40µM*
O=C(c1coc(COc2ccc(F)cc2Cl)n1)N1C[C@H]2CC[C@H]1C2	·	·	·	·	·	14%
O=C(N/N=C/c1coc2ccc(Cl)cc2c1=O)c1cc(O)cc(O)c1	-5%	-5%	-8%	-19%	?	45µM*
CCCOc1ccccc1N1C(=O)CC(N(O)c2ccccc2)C1=O (centres undefined)	0%	5%	4%[57.1 µM]	-12%	-7%	-22%
